Only some compounds are listed: those with a hit (about 9% of all), similar ones and a draw of the others.
PLK1 PBD inh – PLK1 (human) polo-box domain binding inhibition; P53350; Plk1 PBD binding of FITC phosphopeptide, fluorescence polarization; Potency, µM, hits mostly inhibitors; 360,000 compounds, 2.8% hits; note: series mostly up to about 57 µM; nearly all actives have a fitted effect of over 65% in size
BAZ2B block – blocks human BAZ2B | Q9UIF8 | AlphaScreen BAZ2B-H3K14Ac peptide displacement | Potency, µM (doses to about 114 µM), actives largely listed as inhibitors | 360,000 compounds, 4.4% hits; note: nearly all actives have a fitted effect of over 60% in size
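Compounds, titrated to a top concentration of 110 uM, were incubated 30 min at room temperature with preformed BAZ2B/acetyl-K14 H3 peptide complex (50 nM each). Proximity signal was measured by AlphaScreen after 20 min with beads.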
12-LOX inh – ALOX12 (human) lipoxygenase inhibition | 580,000 compounds, 1.1% hits | Potency, µM (doses to about 108 µM), hits mostly inhibitors | purified 12hLO, xylenol orange hydroperoxide absorbance | P18054 | AID 1671190
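Purified human 12hLO at 150 nM in 25 mM Hepes, 0.01% Triton X-100, pH 7.0, preincubated 15 min at room temperature with compound. Reaction started with 40 uM arachidonic acid, 30 min at room temperature. Hydroperoxide measured by Fe-xylenol orange, 573/405 nm absorbance ratio.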
G9a inh – blocks human histone lysine methyltransferase G9a. Q96KQ7. G9a H3K9 monomethylation, AlphaScreen, 2 h. Potency, µM (highest dose often 102 µM), actives largely listed as inhibitors. 350,000 compounds, 8.8% hits; note: nearly all actives have a fitted effect of over 75% in size
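AlphaScreen read-out: biotin-H3K9 peptide (500 nM) methylation by 20 nM enzyme with 20 uM SAM, 2 h at room temperature after 15 min compound preincubation; anti-monomethyl H3K9 antibody plus donor/acceptor beads, 10 min dark.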
HP1b chromo inh – HP1-beta chromodomain-methylated histone interaction inhibition; P83916; AlphaScreen HP1-beta / biotin-H3K9me3 peptide binding; Potency, µM (titrated, usually from 114 µM), actives largely listed as inhibitors; 390,000 compounds, 0.56% hits; note: nearly all actives have a fitted effect of over 70% in size
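HP1-beta protein (50 nM final) preincubated 30 min at room temperature with biotinylated H3(1-18)K9me3 peptide (50 nM) in PBS pH 7.4, 0.01% Tween-20, then compound added for 30 min. AlphaScreen streptavidin donor/nickel chelate acceptor beads (10 ug/mL final), 30 min dark, luminescence read.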
JMJD2A Tudor – blocks the human JMJD2A Tudor domain | O75164 | AlphaScreen JMJD2A-Tudor / H3K4me3 peptide binding | Potency, µM (titrated, usually from 114 µM), actives largely listed as inhibitors | 390,000 compounds, 4.4% hits | AID 504339; note: nearly all actives have a fitted effect of over 50% in size
Each line names hits and unclear results; the compound was inactive in the other large screens; ! = a repeat was not active. Calls come from the whole dose curve; as a rule, active = well fitted curve in the direction sought with a large enough effect; inconclusive = small, poorly fitted or top-dose-only effect, or another doubt; inactive = no such curve, though single readings can be large; an effect the other way counts as inactive or inconclusive.

CC1=C(C(=O)O)N2C(=O)C(NC(=O)Cc3ccccc3)C2SC1 (stereo unspecified)	G9a inh 10µM
CCN(CC)P(c1n(C)cc[n+]1C)N(CC)CC	12-LOX inh inconclusive, G9a inh inconclusive, HP1b chromo inh inconclusive, JMJD2A Tudor 22.4µM
COc1ccc(Cn2c(O)c(/C=N/NC(=O)c3ccncc3)c(=O)[nH]c2=O)cc1	BAZ2B block inconclusive, G9a inh inconclusive, JMJD2A Tudor inconclusive
N#CC(=C(O)c1ccc(S(=O)(=O)N(CCCl)CCCl)cc1)c1nc2ccccc2[nH]1	none (no result: BAZ2B block, G9a inh)
CC(COc1ccccc1)N(CCCl)Cc1ccccc1 (stereo unspecified)	12-LOX inh inconclusive, G9a inh inconclusive
C[C@H]1CC[C@@]2(C)[C@@H](CC[C@@H]3[C@@H]2CC[C@]2(C)[C@@H](O)CC[C@@H]32)C1	PLK1 PBD inh 27µM
COc1ccc(-c2cc(=NCCC(=O)O)c3cc(C)ccc3o2)cc1	none
C=CCn1c(O)c(Cc2ccc(OCC)cc2)c(=O)[nH]c1=O	JMJD2A Tudor 31.6µM
O=c1[nH]c(=S)[nH]c(O)c1CN1CCCCC1	G9a inh inconclusive
Cn1cc(/C=C(\C(=O)O)C(C(=O)O)=C2CCCCC2)c2ccccc21	PLK1 PBD inh 15µM, BAZ2B block inconclusive, G9a inh 31.6µM, JMJD2A Tudor inconclusive
Cc1ccc2nc(N3CCC(C(=O)N4CCC5(CC4)OCCO5)CC3)sc2c1	none
Cc1cc(Cc2c(O)[nH]c(=S)[nH]c2=O)ccc1OC(C)C	PLK1 PBD inh 26.7µM, 12-LOX inh 20µM, G9a inh 8.91µM, HP1b chromo inh inconclusive, JMJD2A Tudor 89.1µM
O=c1[nH]c(SCc2n[nH]c(=S)n2-c2ccccc2)nc2ccccc12	12-LOX inh inconclusive, G9a inh inconclusive, JMJD2A Tudor 7.9µM
CCN1C(=O)NC(=O)/C(=C/c2cc(C)n(-c3sc(C)c(C)c3C#N)c2C)C1=O	PLK1 PBD inh 2.1µM, 12-LOX inh inconclusive, HP1b chromo inh inconclusive, JMJD2A Tudor inconclusive
C=CCN1C(=O)NC(=O)/C(=C/c2cc3c4c(c2)CCCN4CCC3)C1=O	PLK1 PBD inh inconclusive, BAZ2B block 50.1µM, 12-LOX inh inconclusive, G9a inh inconclusive, HP1b chromo inh 20µM, JMJD2A Tudor inconclusive
Cn1c(=O)oc2cc(S(=O)(=O)N3CCCc4ccccc43)ccc21	G9a inh inconclusive
O=C1OCCN1P(=O)(c1ccccc1)c1ccccc1	none
O=c1[nH]c(=O)n(Cc2ccco2)c(O)c1/C=N/N1CCCCC1	12-LOX inh inconclusive, G9a inh 20µM
COc1ccc(CCN)cc1O	G9a inh inconclusive (no result: BAZ2B block)
O=c1cccc2n1CC1CC2CN(Cc2cccc(Cl)c2Cl)C1 (stereo unspecified)	G9a inh inconclusive
CCC1(C2=NCCN2)Cc2ccccc2O1 (stereo unspecified)	none
N#CC(C#N)=NNc1ccc(-n2ccc(C(F)(F)F)n2)cc1	PLK1 PBD inh inconclusive, BAZ2B block 32µM, 12-LOX inh 28µM, G9a inh 32µM, JMJD2A Tudor inconclusive
CCN(CC)c1ncnc2c1ncn2[C@@H]1O[C@H](COP(=O)(O)OP(=O)(O)C(Br)(Br)P(=O)(O)O)[C@@H](O)[C@H]1O	G9a inh 29.9µM! (no result: PLK1 PBD inh, BAZ2B block, 12-LOX inh, HP1b chromo inh, JMJD2A Tudor)
CNCCc1ccc(O)c(O)c1	12-LOX inh inconclusive, G9a inh 32µM, HP1b chromo inh inconclusive (no result: BAZ2B block)
CC(C)COc1ccc(Cc2c(O)[nH]c(=S)[nH]c2=O)cc1	PLK1 PBD inh 26.7µM, 12-LOX inh 8.91µM, HP1b chromo inh inconclusive
CN(C)CCNc1ccc([N+](=O)[O-])c2cccnc12	none (no result: PLK1 PBD inh, BAZ2B block, G9a inh, HP1b chromo inh, JMJD2A Tudor)
Cc1cc2c(s1)NC(=O)CN=C2c1cccs1	none
COc1ccc(Cn2c(O)c(C=NCCN3CCOCC3)c(=O)[nH]c2=O)cc1	G9a inh 39.8µM
O=C(N/N=C/c1c(O)n(Cc2ccc(F)cc2)c(=O)[nH]c1=O)c1ccccc1O	BAZ2B block inconclusive, 12-LOX inh inconclusive, G9a inh 44.7µM, JMJD2A Tudor inconclusive
CCC(CC)c1cc([C@H]2CN3CC[C@H]2C[C@@H]3CNC(=O)c2ccccc2)nc(-c2ccncc2)n1	none (no result: PLK1 PBD inh, BAZ2B block, G9a inh, HP1b chromo inh, JMJD2A Tudor)

High-throughput results as filed in PubChem.
